# In PubChem BioAssay (Tox21):
# Results filed as inconclusive are left out. Unmarked numbers belong to inactive results. Active and inactive are the calls of the source. Calls come from the whole dose curve; as a rule, active = well fitted cell-killing curve with a large enough effect in the repeat runs; inconclusive = weak or mixed curves, or effect the other way; inactive = flat fitted curve, though single readings scatter.
# Assay: qHTS assay to identify small molecule antagonists of the estrogen receptor alpha (ER-alpha) signaling pathway using the BG1 cell line in the presence of 0.1 nM 17-beta-estradiol - cell viability counter screen (AID 1259241); note: nearly all actives have a fitted effect of over 40% in size
# Settings: VM7Luc4E2 (BG1) viability, CellTiter-Fluor protease, 22 h, 0.1 nM estradiol agonist added; series mostly up to 92.4 µM
# Text: National Center for Advancing Translational Sciences [NCATS]
# NIH Chemical Genomics Center [NCGC]
# U.S. Environmental Protection Agency [EPA]
# National Institutes of Environmental Health Sciences [NIEHS]
# National Toxicology Program [NTP]
# U.S. Food and Drug Administration [FDA]
# Estrogen receptor (ER), a member of the nuclear hormone receptor plays an important role in development, metabolic homeostasis and reproduction. Two subtypes of ER, ER-alpha and ER-beta, have similar expression patterns with some uniqueness in both types. Endocrine disrupting chemicals (EDCs) and their interactions with steroid hormone receptors like ER causes disruption of normal endocrine function. Therefore, it is important to understand the effect of environmental chemicals in ER signaling pathway. For identifying ER antagonists, VM7Luc4E2 cell line was used to screen against Tox21 compound libraries.
# VM7Luc4E2 cell line (provided by Denison MS, University of California) endogenously express full-length ER-alpha and is stably transfected with a plasmid containing four estrogen responsive elements (ERE) upstream of a luciferase reporter gene. The current screening for identification of ER-alpha inhibitors against Tox21 compound libraries used lower concentration (0.1 nM) of 17beta-Estradiol as a stimulator. The cytotoxicity of the Tox21 compound libraries against VM7Luc4E2 cell line was tested by measuring live-cell protease activity using CellTiter-Fluor assay in the same wells.
# Tox21 Assay Protocol Summary:
# VM7Luc4E2 cells were cultured in phenol red free assay medium containing 10% charcoal stripped FBS for 5 days prior to the assay. The cells were dispensed at 4,000 cells/well in 4 uL of assay medium into white wall/solid-bottom 1536-well plates (Corning Life Sciences, Corning, NY) using a Multidrop Combi (ThermoFisher Scientific, Waltham, MA) dispenser. After the assay plates were incubated at 37C and 5% CO2 for 24 hr, 23 nL of compounds dissolved in DMSO, positive controls or DMSO only was transferred to the assay plates by a Pintool station (Kalypsys, San Diego, CA). The transfer of compounds was followed by the addition of 1 uL of 0.1 nM (final concentration) agonist (17beta-Estradiol)/assay medium using a Flying Reagent Dispenser (FRD, Aurora Discovery, San Diego, CA). The plates were incubated at 37C and 5% CO2 for 22 hr. For cytotoxicity assay, 1 uL of CellTiter-Fluor reagent (Promega Corporation, Madison, WI) was added to each well using the FRD and after 30 min incubation at 37C and 5% CO2, The fluorescence intensity was measured using ViewLux plate reader (PerkinElmer, Shelton, CT).
# % is set by controls: 0 for no effect and ±100 for the full control effect.
SMILES,outcome,"activity change, negative = cytotoxicity"
C=CCn1c(=O)n([C@@H]2O[C@H](CO)[C@@H](O)[C@H]2O)c2nc(N)[nH]c(=O)c21,inactive,
Cn1ccc2cc3c(cc21)CCN3C(=O)Nc1cccnc1,,-4.26% [at 19 µM]
OCCN1C[C@H](O)[C@@H](O)[C@H](O)[C@H]1CO,inactive,
O=C(O)c1ccccc1S,inactive,
CCCc1ccccc1O,inactive,
CCCCCC[C@@H](CCC)C(=O)O,inactive,
CCCCCCCCN(C)CCCCCCCC,inactive,
CCN(CC)C(=O)c1ccc(O)c(OC)c1,inactive,
CC(C=O)Cc1ccc(C(C)C)cc1 (stereo not given),inactive,
CCN1CCCC1CNC(=O)c1cc(S(N)(=O)=O)ccc1OC (stereo not given),inactive,
C#CC(O)C(CC)CCCC (stereo not given),inactive,
O=C(O)c1cccc(C(=O)O)n1,inactive,
CC1(C)OC(=O)Nc2ccc(Br)cc21,inactive,
CO[Si](CCCNCCC[Si](OC)(OC)OC)(OC)OC,inactive,
CC12CCC(CC1=O)C2(C)C (stereo not given),inactive,
Oc1ccc2c(c1)OC[C@@H](N1CCC(O)(c3ccc(F)cc3)CC1)[C@H]2O,inactive,
O=c1[nH]c2ccccc2c(=O)n1CCCl,inactive,
CNC(=O)c1c(I)c(NC(=O)CCCCC(=O)Nc2c(I)c(C(=O)O)c(I)c(C(=O)NC)c2I)c(I)c(C(=O)O)c1I,inactive,
CCOC(=O)Cn1c(=O)sc2cccc(Cl)c21,inactive,
CCCCCN(CCCCC)C(=O)C(CCC(=O)O)NC(=O)c1ccc(Cl)c(Cl)c1 (stereo not given),inactive,

SMILES,outcome,"activity change, negative = cytotoxicity"
Nc1ccc2cc(S(=O)(=O)O)ccc2c1,inactive,
Cc1ccccc1C(=O)O,inactive,
O=C(O)c1ccc[n+]([O-])c1,inactive,
O=C1OC(=O)c2cc([N+](=O)[O-])ccc21,inactive,
C=C(C)C(=O)OCCC(C)OC(=O)C(=C)C (stereo not given),inactive,
COCc1ccc(COC)cc1,inactive,
CCC(=O)Nc1cccc(N)c1,inactive,
CCCCCCC(=O)OCC,inactive,
CC/C=C\C#N,inactive,
COC[C@H](c1ccc(C(F)(F)F)cc1)N1CCN(C2(C)CCN(C(=O)c3c(C)ncnc3C)CC2)C[C@H]1C,inactive,
Cc1nc(-c2ccc(OCC(C)C)c(C#N)c2)sc1C(=O)O,inactive,
COC(=O)[C@H]1[C@H]2C[C@@H]3c4[nH]c5cc(OC)ccc5c4CCN3C[C@H]2C[C@@H](OC(=O)COc2ccc(OC)cc2)[C@@H]1OC,inactive,
CC(=O)N[C@@H](CCC(N)=O)C(=O)O,inactive,
COC(C(=O)O)c1ccccc1 (stereo not given),inactive,
C/C=C1\C(=O)C[C@H]2[C@@H]3CCC4=CC(=O)CC[C@]4(C)[C@H]3CC[C@]12C,inactive,
N#CCN(CC#N)CCN(CC#N)CC#N,inactive,
CC(CCO)CCCC(C)(C)O (stereo not given),inactive,
Nc1ncnc2c1ncn2Cc1c(F)cccc1Cl,inactive,
CCCCNc1ccccc1,inactive,
CC(=O)OC(C)(C)C,inactive,
